The campaign covered roughly 5,500 compounds. About 2,000 (36%) were called active. Another 18% or so got no clear call; they are omitted. No stated cut-off is given here; in the data, active means normalized growth mostly below about 0.91 (no sharp cut-off); inconclusive means no clear call, values can overlap the other calls; inactive means mostly above about 0.92. The list shows a part of the results.
Assay: chemical genetic growth profiling, strain panel (AID 1159580);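 further: tested at 20 µM; growth read once vehicle control cultures reached saturation at 30 °C; 1 = growth at the plate median or of vehicle wells; lower values mean less growth of the strain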
Details: growth OD

Measured: normalized growth

Cc1ccc2c(Cl)cc(Cl)c(O)c2n1
inactive: S. cerevisiae deletion strains, locus YAL021C, strain ccr4, active compounds read low 0.998 | S. cerevisiae deletion strains, locus YAL026C, strain drs2, active compounds read low 1.02 | S. cerevisiae deletion strains, locus YAL030W, strain snc1, active compounds read low 1.01 | S. cerevisiae deletion strains, locus YBL061C, strain skt5, active compounds read low 1.02 | S. cerevisiae deletion strains, locus YBR009C, strain hhf1, active compounds read low 1.02 | S. cerevisiae deletion strains, locus YBR023C, strain chs3, active compounds read low 1.02 | S. cerevisiae deletion strains, locus YBR171W, strain sec66, active compounds read low 1.04 | S. cerevisiae deletion strains, locus YBR231C, strain swc5, active compounds read low 1.03 | S. cerevisiae deletion strains, locus YBR279W, strain paf1, active compounds read low 1.02 | S. cerevisiae deletion strains, locus YCL011C, strain gbp2, active compounds read low 1.01 | S. cerevisiae deletion strains, locus YCL016C, strain dcc1, active compounds read low 1.02 | S. cerevisiae deletion strains, locus YCL069W, strain vba3, active compounds read low 1.01 | S. cerevisiae deletion strains, locus YCR088W, strain abp1, active compounds read low 1.02 | S. cerevisiae deletion strains, locus YDL005C, strain med2, active compounds read low 1.02 | S. cerevisiae deletion strains, locus YDL040C, strain nat1, active compounds read low 1.02 | S. cerevisiae deletion strains, locus YDR001C, strain nth1, active compounds read low 1.02 | S. cerevisiae deletion strains, locus YDR069C, strain doa4, active compounds read low 1.03 | S. cerevisiae deletion strains, locus YDR137W, strain rgp1, active compounds read low 1.06 | S. cerevisiae deletion strains, locus YDR159W, strain sac3, active compounds read low 1.02 | S. cerevisiae deletion strains, locus YDR195W, strain ref2 0.987 | S. cerevisiae deletion strains, locus YDR297W, strain sur2, active compounds read low 1.02 | S. cerevisiae deletion strains, locus YDR334W, strain swr1, active compounds read low 1.02 | S. cerevisiae deletion strains, locus YDR335W, strain msn5, active compounds read low 1.01 | S. cerevisiae deletion strains, locus YDR392W, strain spt3, active compounds read low 1.02 | S. cerevisiae deletion strains, locus YEL003W, strain gim4, active compounds read low 1.01 | S. cerevisiae deletion strains, locus YEL037C, strain rad23, active compounds read low 1.02 | S. cerevisiae deletion strains, locus YEL061C, strain CIN8 (second series), active compounds read low 1.01 | S. cerevisiae deletion strains, locus YER015W, strain faa2, active compounds read low 1.01 | S. cerevisiae deletion strains, locus YER016W, strain bim1, active compounds read low 1.02 | S. cerevisiae deletion strains, locus YER111C, strain swi4, active compounds read low 1.02 | S. cerevisiae deletion strains, locus YER155C, strain BEM2 (second series), active compounds read low 1.02 | S. cerevisiae deletion strains, locus YFR010W, strain ubp6, active compounds read low 1.01 | S. cerevisiae deletion strains, locus YGL167C, strain pmr1, active compounds read low 1.03 | S. cerevisiae deletion strains, locus YGL173C, strain kem1, active compounds read low 1.02 | S. cerevisiae deletion strains, locus YGL227W, strain vid30, active compounds read low 1.05 | S. cerevisiae deletion strains, locus YGL240W, strain doc1, active compounds read low 1.02 | S. cerevisiae deletion strains, locus YGL253W, strain hxk2, active compounds read low 1.01 | S. cerevisiae deletion strains, locus YHR013C, strain ard1, active compounds read low 1.04 | S. cerevisiae deletion strains, locus YHR027C, strain rpn1, active compounds read low 1.02 | S. cerevisiae deletion strains, locus YHR142W, strain chs7, active compounds read low 1.03 | S. cerevisiae deletion strains, locus YJL092W, strain hpr5, active compounds read low 1.02 | S. cerevisiae deletion strains, locus YJL095W, strain BCK1 (second series), active compounds read low 1.04 | S. cerevisiae deletion strains, locus YJL115W, strain asf1, active compounds read low 1.03 | S. cerevisiae deletion strains, locus YJL129C, strain trk1, active compounds read low 1.02 | S. cerevisiae deletion strains, locus YJL154C, strain vps35, active compounds read low 1.02 | S. cerevisiae deletion strains, locus YJL164C, strain tpk1, active compounds read low 1.02 | S. cerevisiae deletion strains, locus YJL166W, strain qcr8, active compounds read low 1.04 | S. cerevisiae deletion strains, locus YJL187C, strain SWE1, active compounds read low 0.999 | S. cerevisiae deletion strains, locus YKL160W, strain elf1, active compounds read low 1.02 | S. cerevisiae deletion strains, locus YKR026C, strain gcn3, active compounds read low 1.02 | S. cerevisiae deletion strains, locus YKR091W, strain srl3, active compounds read low 1.02 | S. cerevisiae deletion strains, locus YLL001W, strain dnm1, active compounds read low 1.02 | S. cerevisiae deletion strains, locus YLL026W, active compounds read low 0.999 | S. cerevisiae deletion strains, locus YLL041C, strain sdh2, active compounds read low 1.03 | S. cerevisiae deletion strains, locus YLR027C, strain aat2, active compounds read low 1.02 | S. cerevisiae deletion strains, locus YLR221C, strain rsa3, active compounds read low 1.01 | S. cerevisiae deletion strains, locus YLR258W, strain gsy2, active compounds read low 1.02 | S. cerevisiae deletion strains, locus YLR262C, strain YPT6 (second series), active compounds read low 1 | S. cerevisiae deletion strains, locus YLR320W, strain mms22, active compounds read low 1.03 | S. cerevisiae deletion strains, locus YLR342W, strain FKS1, active compounds read low 1.05 | S. cerevisiae deletion strains, locus YLR357W, strain rsc2, active compounds read low 1.04 | S. cerevisiae deletion strains, locus YLR370C, strain arc18, active compounds read low 1.02 | S. cerevisiae deletion strains, locus YLR384C, strain iki3, active compounds read low 1.03 | S. cerevisiae deletion strains, locus YML120C, strain ndi1, active compounds read low 1 | S. cerevisiae deletion strains, locus YMR058W, strain fet3, active compounds read low 1.01 | S. cerevisiae deletion strains, locus YMR125W, strain sto1, active compounds read low 1.02 | S. cerevisiae deletion strains, locus YMR129W, active compounds read low 1.01 | S. cerevisiae deletion strains, locus YMR205C, strain PFK2, active compounds read low 1.02 | S. cerevisiae deletion strains, locus YMR231W, strain pep5, active compounds read low 1.02 | S. cerevisiae deletion strains, locus YNL071W, strain lat1, active compounds read low 1.01 | S. cerevisiae deletion strains, locus YNL209W, strain ssb2, active compounds read low 1.01 | S. cerevisiae deletion strains, locus YNL248C, strain rpa49, active compounds read low 1.01 | S. cerevisiae deletion strains, locus YNL322C, strain KRE1 (second series), active compounds read low 1.03 | S. cerevisiae deletion strains, locus YNR049C, strain mso1, active compounds read low 1.03 | S. cerevisiae deletion strains, locus YOR001W, strain rrp6, active compounds read low 1.02 | S. cerevisiae deletion strains, locus YOR070C, strain gyp1, active compounds read low 1.03 | S. cerevisiae deletion strains, locus YOR080W, strain dia2, active compounds read low 1.02 | S. cerevisiae deletion strains, locus YOR083W, strain WHI5, active compounds read low 1.03 | S. cerevisiae deletion strains, locus YOR106W, strain vam3, active compounds read low 1.01 | S. cerevisiae deletion strains, locus YOR265W, strain rbl2, active compounds read low 1.01 | S. cerevisiae deletion strains, locus YOR270C, strain vph1, active compounds read low 1.02 | S. cerevisiae deletion strains, locus YOR290C, strain snf2, active compounds read low 1.03 | S. cerevisiae deletion strains, locus YPL051W, strain arl3, active compounds read low 1.01 | S. cerevisiae deletion strains, locus YPL078C, strain atp4, active compounds read low 1.01 | S. cerevisiae deletion strains, locus YPL106C, strain sse1, active compounds read low 1 | S. cerevisiae deletion strains, locus YPL240C, strain hsp82, active compounds read low 1.01

C#CCOc1c(Cl)cccc1Cl
inactive: S. cerevisiae deletion strains, locus YAL013W, strain DEP1, active compounds read low 0.97 | S. cerevisiae deletion strains, locus YBR229C, strain ROT2, active compounds read low 0.989 | S. cerevisiae deletion strains, locus YCL061C, strain MRC1, active compounds read low 0.954 | S. cerevisiae deletion strains, locus YDL101C, strain DUN1, active compounds read low 0.962 | S. cerevisiae deletion strains, locus YDL134C, strain PPH21, active compounds read low 1.01 | S. cerevisiae deletion strains, locus YDR150W, strain NUM1, active compounds read low 0.937 | S. cerevisiae deletion strains, locus YEL061C, strain CIN8, active compounds read low 1.01 | S. cerevisiae deletion strains, locus YGR078C, strain PAC10, active compounds read low 0.992 | S. cerevisiae deletion strains, locus YHR030C, strain SLT2, active compounds read low 0.995 | S. cerevisiae deletion strains, locus YHR087W, strain rtc3, active compounds read low 1.04 | S. cerevisiae deletion strains, locus YJR043C, strain POL32, active compounds read low 0.972 | S. cerevisiae deletion strains, locus YJR075W, strain HOC1, active compounds read low 1.03 | S. cerevisiae deletion strains, locus YKL190W, strain CNB1, active compounds read low 1.01 | S. cerevisiae deletion strains, locus YLR039C, strain RIC1, active compounds read low 0.872 | S. cerevisiae deletion strains, locus YLR058C, strain SHM2 (second series), active compounds read low 1.01 | S. cerevisiae deletion strains, locus YLR085C, strain ARP6, active compounds read low 0.966 | S. cerevisiae deletion strains, locus YLR262C, strain YPT6, active compounds read low 0.838 | S. cerevisiae deletion strains, locus YML094W, strain GIM5, active compounds read low 0.987 | S. cerevisiae deletion strains, locus YMR219W, strain ESC1, active compounds read low 0.995 | S. cerevisiae deletion strains, locus YMR263W, strain SAP30, active compounds read low 0.998 | S. cerevisiae deletion strains, locus YNL153C, strain GIM3, active compounds read low 0.982 | S. cerevisiae deletion strains, locus YNL298W, strain CLA4 (second series), active compounds read low 0.982 | S. cerevisiae deletion strains, locus YNL322C, strain KRE1, active compounds read low 0.986 | S. cerevisiae deletion strains, locus YNR030W, strain Alg12, active compounds read low 1.01 | S. cerevisiae deletion strains, locus YPL055C, strain LGE1, active compounds read low 0.985 | S. cerevisiae deletion strains, locus YPL241C, strain CIN2, active compounds read low 0.989 | S. cerevisiae deletion strains, locus YPR135W, strain CTF4, active compounds read low 0.998 | S. cerevisiae strains, strain wild type, active compounds read low 0.999

— PubChem BioAssay AID1159580 (chemical genetic matrix, 2015)
